# Laboratory results as given in PubChem BioAssay (EPA / NIEHS).
# Records with an inconclusive call do not appear. Activity calls are given as the source filed them. Rule for the calls: active = hit-call score of the fitted dose curve at least 0.9, where 1 is the maximum; inconclusive = response in the unintended direction; inactive = score below 0.9.
# Target: Oxysterols receptor LXR-beta (Homo sapiens) (UniProt P55055)
# Assay: ATG_LXRb_TRANS: Attagene TRANS-FACTORIAL HepG2 Assay for human Liver X Receptor beta (LXRb) (AID 2282981)
# Settings: HepG2 Attagene TRANS GAL4-LXRb reporter, mRNA
# Experimental: ATG_TRANS is a cell-based, multiplexed-readout assay that uses HepG2, a human liver cell line, with measurements taken at 24 hours after chemical dosing in a 24-well plate.ATG_LXRb_TRANS is one of 30 assay component(s) measured or calculated from the ATG_TRANS assay. It is designed to make measurements of mRNA induction, a form of inducible reporter, as detected with fluorescence intensity signals by Reverse transcription polymerase chain reaction (RT-PCR) and Capillary electrophoresis technology.Data from the assay component ATG_LXRb_TRANS was analyzed into 1 assay endpoint. This assay endpoint, ATG_LXRb_TRANS, was analyzed in the positive analysis fitting direction relative to DMSO as the negative control and baseline of activity. Using a type of inducible reporter, measures of mRNA for gain-of-signal activity can be used to understand the reporter gene at the transcription factor-level as they relate to the gene NR1H2. Furthermore, this assay endpoint can be referred to as a primary readout, because this assay has produced multiple assay endpoints where this one serves a reporter gene function. To generalize the intended target to other relatable targets, this assay endpoint is annotated to the nuclear receptor intended target family, where the subfamily is non-steroidal.
# Human liver HepG2 cells are transiently transfected with multiple reporter transcription units (MRTUs) in 6-well plates using FuGene 6 reagent (Roche; 3 ml FuGene/1 mg DNA). The MRTU constructs are regulated by a cis-regulating element (promoter). […] A major difference between the CIS and TRANS system is that in CIS activities of endogenous TFs are measured, whereas the TRANS assay evaluates changes in activities of exogenous, chimeric NR-Gal4 proteins. […] At the end of 24 hour incubation, total RNA was isolated using TriZol reagent (Invitrogen). The isolated RNA is then reverse-transcribed using oligo(dT) primer and Mo-MLV reverse transcriptase (Invitrogen) with DNAse I (Ambion) treatment for 30 min. The one-tenth of the produced cDNA was amplified by PCR using Taq DNA polymerase (Invitrogen) and two reporter sequence-specific primers. The PCR products were fluorescently labeled by primer extension with 6-arboxyfluorescein (6-FAM) 5'-labeled reporter sequence-specific primer (2 min at 95 C, 20 s at 68 C and 10 min at 72 C) and these products were digested with 5U of HpaI (New England Biolabs) for 2h at 37 C. The fragments were purified using Qiaquick PCR columns (Qiagen), analyzed on an ABI 3130xL genetic analyzer (Applied Biosystems) with peak positions identified by using a set of X-rhodamine (ROX)-labeled MapMarker1000 molecular weight standards (BioVentures). The raw capillary electrophoresis data was processed using Attagraph software (Attagene).
# Sequence of Oxysterols receptor LXR-beta (Homo sapiens) (P55055 whole entry, looked up): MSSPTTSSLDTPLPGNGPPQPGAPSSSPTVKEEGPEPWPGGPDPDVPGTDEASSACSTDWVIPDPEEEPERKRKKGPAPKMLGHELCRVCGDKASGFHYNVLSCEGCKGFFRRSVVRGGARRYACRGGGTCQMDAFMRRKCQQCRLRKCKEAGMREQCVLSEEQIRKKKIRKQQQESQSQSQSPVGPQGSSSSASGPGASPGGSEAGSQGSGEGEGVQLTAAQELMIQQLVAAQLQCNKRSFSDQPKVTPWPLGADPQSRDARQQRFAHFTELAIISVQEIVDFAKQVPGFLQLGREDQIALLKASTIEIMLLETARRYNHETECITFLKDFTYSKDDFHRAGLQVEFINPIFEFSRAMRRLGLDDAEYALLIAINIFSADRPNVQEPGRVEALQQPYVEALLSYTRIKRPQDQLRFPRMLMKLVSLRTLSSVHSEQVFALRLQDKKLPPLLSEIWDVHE
row,Compound,outcome
1,CCOP(=S)(OCC)SCS(=O)(=O)CC,inactive
2,Cc1cccc(N)c1,inactive
3,OCC(F)(F)OC(F)(F)C(F)(F)OC(F)(F)C(F)(F)OC(F)(F)F,inactive
4,N#Cc1cc([N+](=O)[O-])ccc1N,inactive
5,O=C(O)C1C(C(=O)O)C2(Cl)C(Cl)=C(Cl)C1(Cl)C2(Cl)Cl (stereo not given),inactive
6,c1ccc2c(c1)Nc1ccccc1S2,inactive
7,NNC(N)=S,inactive
8,CCCCN(CC)C(=O)SCCC,inactive
9,O=P1(N(CCCl)CCCl)NCCCO1 (stereo not given),inactive
10,CC(O)C(F)(F)C(F)(F)F (stereo not given),inactive
11,CCOP(=O)(O)C(N)=O,inactive
12,ClC(Cl)(Cl)c1ccccc1,inactive
13,COC(=O)C(F)(F)C(F)(F)OC(F)(C(F)(F)F)C(F)(F)OC(F)=C(F)F (stereo not given),inactive
14,Cn1[nH]nnc1=S,inactive
15,OCC1CO1 (stereo not given),inactive
16,ClC1=C(Cl)C2(Cl)C3C(Cl)C(Cl)CC3C1(Cl)C2(Cl)Cl (stereo not given),inactive
17,FC(F)(F)C(F)(C(F)(F)F)C(F)(F)C(F)(F)CC1CO1 (stereo not given),inactive
18,O=[N+]([O-])c1ccc(Cl)c(Cl)c1,inactive
19,ClC(Cl)c1ccccc1,inactive
20,CCC1(c2ccccc2)C(=O)N=C(O)NC1=O (stereo not given),inactive

row,Compound,outcome
1,CC(=O)c1ccc(-c2ccccc2)cc1,inactive
2,CCCCOCCOP(=O)(OCCOCCCC)OCCOCCCC,inactive
3,CCOP(=S)(OCC)SCSc1ccc(Cl)cc1,inactive
4,CC(C)(C)N(NC(=O)c1ccc(Cl)cc1)C(=O)c1ccccc1,inactive
5,c1ccc2c(c1)sc1ccccc12,inactive
6,O=S(=O)(c1ccc(O)cc1)c1ccc(O)cc1,inactive
7,CN(C)C(=O)Cl,inactive
8,CNC(=O)Oc1ccc(N(C)C)c(C)c1,inactive
9,O=NN1CCCC1,inactive
10,CC(=O)CCc1ccc2c(c1)OCO2,inactive
11,Nc1ccc([N+](=O)[O-])cc1Cl,inactive
12,CC(C)(C)OOC(C)(C)C,inactive
13,Nc1cc2c3c(c1)C(c1ccccc1)=N[C@@H](NC(=O)c1cccnc1)C(=O)N3CC2,inactive
14,OCC(F)(F)OC(F)(F)C(F)(F)OC(F)(F)C(F)(F)OC(F)(F)CO,inactive
15,c1cc2c3c(cccc3c1)CC2,inactive
16,CCCCC(CC)COC(=O)c1c(Br)c(Br)c(Br)c(Br)c1C(=O)OCC(CC)CCCC (stereo not given),inactive
17,O=[N+]([O-])c1ccccc1,inactive
18,Nc1ccc2ccccc2c1,inactive
19,CCOC(=O)c1ccccc1N,inactive
20,CC(Cc1ccc(OCC(=O)O)cc1)NCC(O)c1csc(C(F)(F)F)n1 (stereo not given),inactive
